Source: PubChem BioAssay AID2132 (NMMLSC, 2009)
A number with no mark means an inactive call.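 How the source made its calls: active means inhibition above 20%; inactive means the rest.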 Peptide text beside a SMILES is read from it. * marks the point of attachment. Cbz = O=C(OCc1ccccc1)*

Test: inhibition of 26S proteasome fluorogenic peptide cleavage, counter-screen for 26S proteasome disassembly project, biochemical, fluorogenic peptides, secondary (AID 2132)
Settings: yeast 26S proteasome, fluorogenic peptide cleavage rate; with Ac-RLR-amc; at 100 µM; stronger effect = higher value

Question: For `CC(=O)N1C(=O)C(=C2C=C(C)OC(C)=C2)c2ccccc21`, which inhibition is on record?
Answer: Its inhibition is 20%.

Question: For `CC(C)C[C@@H](C=O)NC(=O)[C@H](CC(C)C)NC(=O)[C@H](CC(C)C)NC(=O)OCc1ccccc1` (Cbz-Leu-Leu-Leu-aldehyde), which inhibition is on record?
Answer: Its inhibition is 5%.
